# Test results: PubChem BioAssay AID778 (Sanford-Burnham Center for Chemical Genomics, 2007)
# Screen size: about 96,000 compounds; about 20,000 (21%) were called active. These entries were drawn from the full list. A number with no mark means an inactive call.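 Rule for the calls: active = CYP2C19 inhibition above a set limit at 5 µM in the primary screen (cut at about 50% in these data); inactive = the rest.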
# Target: Cytochrome P450 2C19 (Homo sapiens) (UniProt P33261)
# Assay: blockers of cytochrome P450 2C19 activity – biochemical, luminescence, ADME assay, primary screen (AID 778);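 note: plate controls were negative control wells for no effect and 2.5 mM tranylcypromine positive control for full effect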
# Details: CYP2C19 Supersomes, luciferin-H EGE luminescence, 30 min; at 5 µM; stronger effect = higher value
# Chain of Cytochrome P450 2C19 (Homo sapiens) (P33261 whole entry, looked up): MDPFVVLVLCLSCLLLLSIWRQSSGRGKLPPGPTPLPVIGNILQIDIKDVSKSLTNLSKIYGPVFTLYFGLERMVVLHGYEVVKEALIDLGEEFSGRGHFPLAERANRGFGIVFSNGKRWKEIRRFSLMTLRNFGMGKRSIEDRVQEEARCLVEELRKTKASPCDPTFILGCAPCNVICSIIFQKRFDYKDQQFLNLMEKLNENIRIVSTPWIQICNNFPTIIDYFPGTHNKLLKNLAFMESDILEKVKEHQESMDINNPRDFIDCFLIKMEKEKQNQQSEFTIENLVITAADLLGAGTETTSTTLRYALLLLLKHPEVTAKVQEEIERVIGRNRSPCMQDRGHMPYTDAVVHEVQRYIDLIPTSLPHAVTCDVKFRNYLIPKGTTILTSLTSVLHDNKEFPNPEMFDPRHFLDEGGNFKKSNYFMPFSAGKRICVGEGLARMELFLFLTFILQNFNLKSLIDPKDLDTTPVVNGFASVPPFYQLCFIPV
row,SMILES,inhibition
1,CCOC(=O)N1CCN(C(=O)COc2ccc(Br)cc2)CC1,59.1% (active)
2,CCc1ccc(Nc2ncc3c(n2)CC(c2ccco2)CC3=O)cc1 (stereo not given),1%
3,O=C(c1cccnc1NCc1ccccc1)N1CCOCC1,5.8%
4,O=C(NCCN1C(=O)C2C3C=CC(C3)C2C1=O)Nc1ccccn1 (stereo not given),-10.2%
5,Cc1nn(Cc2ccc(C(=O)N3N=C(C(F)F)CC3(O)C(F)F)cc2)c(C)c1[N+](=O)[O-] (stereo not given),10%
6,CN(NC(=O)c1ccccc1)c1nc2ccccc2nc1C(F)(F)F,35.4%
7,Cc1ccc(S(=O)(=O)N2CCC(C(=O)N[C@@H](C)C(=O)NCc3ccccc3)CC2)cc1,6%
8,Cc1cc(=O)oc(C)c1C(=O)N1CCCCC1,20.5%
9,CCCCCCC(=O)N(O)C1CC(=O)N(c2ccccc2)C1=O (stereo not given),27.1%
10,Cc1c(CCO)c(=O)n(-c2ccccc2)n1S(=O)(=O)c1ccc(F)cc1,78.5% (active)
11,CC(=O)Nc1cccc(-c2csc(Nc3cccc(C)n3)n2)c1,5.7%
12,COc1ccc(NC(=O)CC2COc3ccccc3O2)c(OC)c1 (stereo not given),85.5% (active)
13,CC(=O)Nc1cccc(/C(C)=N/NC(=O)c2ccccc2Cl)c1,10.9%
14,Cc1nnc(NCCO)c2ccccc12,7.5%
15,CCN(CC)c1ccc(C2C3CCCCC3(O)CCN2CC(=O)Nc2ccccc2)cc1 (stereo not given),21.9%
16,CCN(CC)S(=O)(=O)c1ccc2nc(CSc3nnnn3-c3ccc(O)cc3)[nH]c2c1,66.1% (active)
17,Cc1nc(NNC(=O)c2ccccc2)cc(-c2ccccc2)n1,-0.2%
18,Cc1cc(C)cc(NS(=O)(=O)c2ccc(Oc3ncc(C(F)(F)F)cc3Cl)cc2)c1,9.5%
19,CN(C)c1nc(N)nc(CSc2ccccn2)n1,27.1%
20,Cc1ccc(-n2c(C)cc(/C=N/Nc3ccc([N+](=O)[O-])cn3)c2C)c(C)c1,-0.3%
21,CCOC(=O)Cc1csc(NC(=O)C(C)(C)C)n1,15.4%
22,Cc1ccccc1Nc1nc(N)nc(CN2CCN(c3ccccn3)CC2)n1,12.9%
23,CCOC(=O)c1cc(NC(=O)SCC(=O)O)c(C)nc1C,24.3%
24,COc1ccc(C(=O)CSc2nnc(COc3ccccc3)n2Cc2ccco2)cc1,35%
25,CSc1nc2nc3c(c(=O)n2[nH]1)CCC3,4.1%

row,SMILES,inhibition
1,CCCCSc1[nH]c(=O)c(C(=O)OCC)cc1C#N,3.8%
2,COc1ccc(OC)c(Nc2nc(-c3ccc(O)c(O)c3)cs2)c1,27.6%
3,CCC(=O)Nc1cccc(NC(=O)CSc2nnnn2C2CCCC2)c1,36.1%
4,CCOC(=O)c1c(NC(=O)CCC(=O)NCc2ccco2)sc2c1CCCC2,10.1%
5,CCOC(=O)N1CCN(C(=O)c2cc3c(-c4ccc(Cl)cc4)nn(C)c3s2)CC1,9.1%
6,CCOC(=O)N1CCC(C(N)=O)CC1,5.4%
7,CC1CN(c2cc(=O)n(Cc3ccc(F)cc3)c(=O)[nH]2)CC(C)O1 (stereo not given),-11%
8,Cc1ccc(S(=O)(=O)N2CC(=O)Nc3ccccc32)cc1C,60.4% (active)
9,Cc1cccn2c(=O)c3cc(C(=O)N4COCC4(C)C)n(C)c3nc12,0.5%
10,O=C1c2oc3ccccc3c(=O)c2C(c2cccc(O)c2)N1c1ccccn1 (stereo not given),38.4%
11,COC(=O)c1ccc(/C=N\n2c(C)nnc2C)cc1,8.4%
12,O=C1CC(NNc2ccccc2)C(=O)N1c1cccc(Cl)c1 (stereo not given),18.7%
13,O=C(c1cccc(C(=O)N2CCN(c3ccc(F)cc3)CC2)c1)N1CCN(c2ccc(F)cc2)CC1,81.8% (active)
14,COc1ccc(-c2noc(CN(C)S(=O)(=O)c3ccc(C)cc3)n2)cc1,40.2%
15,COc1ccc(CC(=O)Nc2ccc3c(c2)CCC3)cc1S(=O)(=O)N1CCOCC1,54.5% (active)
16,COc1ccc(C(CNC(=O)c2cccnc2SC)N2CCOCC2)cc1 (stereo not given),11.3%
17,CCCC1NC(=O)NC(C)=C1C(=O)OCC (stereo not given),17%
18,CCCCC(=O)Nc1cc(C)c2c(=O)oc3ccccc3c2n1,16.3%
19,CC1(C)CC(=O)C(C=NCCN2CCN(C(=S)Nc3cccc(Cl)c3)CC2)=C(O)C1,60.5% (active)
20,COc1ccc(Cc2nnc(NC(=O)Cc3cccs3)s2)cc1,17.2%
21,Cc1ccc(-c2nnc(-c3ccc(NC(=O)c4cccs4)cc3)o2)cc1,22.1%
22,CS(=O)(=O)c1ccc2c(c1)SC1=NC(=O)/C(=C/c3ccco3)C(=N)N12,8.6%
23,Cc1cc(C)c([N+](=O)[O-])cc1-c1ccc(/C=N/NC(=O)c2nonc2N)o1,3.8%
24,COC(=O)c1[nH]c2ccccc2c1NC(=O)CN1CCCc2ccccc21,26%
25,O=C(CSc1nc(-c2ccco2)cc(C(F)(F)F)n1)NCc1cccs1,8.5%

row,SMILES,inhibition
1,Cc1c2cn[nH]c(=O)c2c(C)n1Cc1ccc(F)cc1,48.3%
2,Cc1ccccc1OCC(=O)NCC(=O)OCC(=O)c1ccc2ccccc2c1,-2%
3,Cc1ccc(NC(=O)CCNS(=O)(=O)c2ccc3c(c2)oc(=O)n3C)cc1C,8%
4,Cc1ccc(C(=O)OC2=CC(=O)CC(C)(C)C2)cc1,36.6%
5,Cc1cc(N2C(=O)C(=O)/C(=C(/O)c3ccc(Cl)cc3)C2c2cccc(Br)c2)no1 (stereo not given),-6.1%
6,O=C(NCCCN1CCOCC1)c1cnn2c(-c3ccccc3)cc(-c3ccccc3)nc12,-3.7%
7,COc1ccc2nc(N3CCCC(O)C3)c(C#N)cc2c1 (stereo not given),42.8%
8,CN(C)Cc1ccccc1C1(O)c2ccccc2CSc2ccccc21 (stereo not given),67.5% (active)
9,O=S(=O)(c1cccs1)N1CCc2ccccc2C1,78% (active)
10,O=C(COc1ccc2c3c(c(=O)oc2c1)CCC3)NC1CCCCC1,54.4% (active)
11,O=S(=O)(c1ccc(Br)cc1)c1nc(-c2ccccc2)oc1NCc1cccnc1,18.4%
12,CC(C)=C(NC(=O)c1ccco1)C(=O)NCCc1nc2ccccc2[nH]1,-12.2%
13,COc1ccc(NS(=O)(=O)c2ccc(NC(C)=O)cc2)cc1OC,43.3%
14,CCOc1cc(C(=S)N2CCOCC2)ccc1O,12.3%
15,CCOC(=O)c1ccc2c(c1)nc(SCC(=O)NC(C)C)n2CC,85.7% (active)
16,CS(=O)(=O)N(CC(=O)N1CCN(Cc2ccccc2)CC1)c1ccc2c(c1)OCCO2,17.4%
17,C=CCOc1ccc(/C=N/n2cncn2)cc1OC,96.6% (active)
18,CN(CCc1ccccn1)S(=O)(=O)c1ccc2c3c(cccc13)C(=O)N2,93.6% (active)
19,O=S(=O)(Cc1cc(Sc2ccccc2)nc(-c2ccccc2)n1)c1ccccc1,50.5% (active)
20,COC(=O)c1ccc(NC(=O)CN(c2ccc(C)cc2)S(=O)(=O)c2c(C)n[nH]c2C)cc1,35%
21,O=C(Nc1nccs1)C1CCN(S(=O)(=O)c2ccc(Cl)c(C(F)(F)F)c2)CC1,36.3%
22,CCCOc1ccccc1-c1nc(SCCC(=O)O)n[nH]1,-4.6%
23,O=C(Cn1cnc2ccccc2c1=O)NCC1COc2ccccc2O1 (stereo not given),22.7%
24,CC1CCCC(NC(=O)CN2CCN(Cc3ccc(Cl)cc3)C2=O)C1C (stereo not given),18.3%
25,CCn1c(=O)c(=O)n(CC)c2cc(S(=O)(=O)N3CCc4ccccc43)ccc21,91.3% (active)

row,SMILES,inhibition
1,CSc1nnc(-c2ccncc2)n1CCCN1CCCC1=O,-0.2%
2,O=C(COc1cc(Cl)c(Cl)cc1Cl)NC(=O)NC1CCCC1,-6.2%
3,Cc1csc(=NC(=O)c2ccccc2)n1CCO,49.7%
4,CCOC(=O)c1[nH]c2ccc(C)cc2c1N=C(C)N(C)C,-13%
5,CCOC(=O)CN1C(=O)C(O)(CC(=O)c2ccccn2)c2ccccc21 (stereo not given),6.5%
6,CCc1ccc(CNC(=O)CCc2nc(-c3cccs3)no2)cc1,37.6%
7,Cn1c(=O)c2c(ncn2CC(COCc2ccccc2Cl)OCc2ccccc2Cl)n(C)c1=O (stereo not given),49.2%
8,O=C(NCCN1CCN(Cc2ccccc2)CC1)c1cc2c(=O)[nH]c3ccccc3c2s1,-2.7%
9,COC(=O)C(C)N(C#N)c1nc(C)nc(C)n1 (stereo not given),15.2%
10,CC1CCC(NS(=O)(=O)c2ccc3c(c2)n(C)c(=O)c(=O)n3C)CC1 (stereo not given),8.2%
11,Cc1cccc(NC(=O)COc2ccc(Br)cc2C)n1,5%
12,CCOC(=O)CCc1c(C)c2ccc(OCc3nn[nH]n3)c(C)c2oc1=O,0%
13,CCCCCCOC(=O)NCC(O)c1ccccc1 (stereo not given),23.3%
14,c1ccc(-c2nnc3n2NC(c2ccc4c(c2)OCO4)S3)cc1 (stereo not given),28.9%
15,Cc1c(C#N)c2ncn(CC#N)c(=O)c2n1-c1ccccc1,-12.1%
16,CN1C(=O)c2ccc(NC(=O)C3CCCCC3)cc2C1=O,-0.4%
17,COc1ccccc1N1CCN(C(=O)c2cn(-c3ccccc3)nc2-c2cccnc2)CC1,93.8% (active)
18,Fc1ccc2nc(N3CCCCC3)sc2c1,39.9%
19,CN(c1nc2ccccc2n2c(-c3ccco3)nnc12)S(=O)(=O)c1ccccc1,1.3%
20,COc1ccccc1NC(=O)C1=C(C)Nc2nnnn2C1c1cccc(Br)c1 (stereo not given),37.1%
21,O=C(NCc1ccco1)c1ccc(CS(=O)(=O)Cc2ccc(F)cc2)o1,42.4%
22,Cc1ccc(S(=O)(=O)N2CCC(C(=O)OCC(=O)N3CC(=O)Nc4ccccc43)CC2)cc1,62.2% (active)
23,CCc1ccccc1NC1c2ccccc2C(=O)N1c1cccnc1 (stereo not given),81.5% (active)
24,CCOc1nc(-c2ccc(OC)cc2)ccc1-c1noc(-c2cc(OC)c(OC)c(OC)c2)n1,8%
25,Cc1nc(NC(=O)CN(C)S(=O)(=O)c2ccc(Cl)cc2)sc1C,62.6% (active)
